# Measurements as given in PubChem BioAssay (Tox21).
# Records with an inconclusive call do not appear. Values without a mark were called inactive. Calls follow the shape of the dose curve; as a rule, active = well fitted cell-killing curve with a large enough effect in the repeat runs; inconclusive = weak or mixed curves; inactive = flat fitted curve, though single readings scatter.
# Test: qHTS assay to identify small molecule antagonists of the estrogen related receptor (ERR) signaling pathway - cell viability counter screen (AID 1224818)
# Settings: ERR reporter cell line viability counter screen; series mostly up to 46.1 µM; viability change, negative = cytotoxic: at the top concentration
# Excerpt: National Center for Advancing Translational Sciences [NCATS]
# NIH Chemical Genomics Center [NCGC]
# U.S. Environmental Protection Agency [EPA]
# National Institutes of Environmental Health Sciences [NIEHS]
# National Toxicology Program [NTP]
# U.S. Food and Drug Administration [FDA]
# Estrogen related receptors (ERRs), the first orphan nuclear receptors discovered, play an important role in the control of cellular energy metabolism. ERRs are required for high-energy production in response to the environmental challenges. ERR-alpha was also identified as an adverse marker for breast cancer progression; ERR-alpha-positive tumors have a poor prognosis. To screen and to identify environmental compounds that perturb the ERR signaling pathways could provide valuable information for potential therapeutic or preventive measures in the treatment of metabolic disease. To differentiate true ERR antagonists or agonist from cytotoxic substances, the assay is multiplexed with cell viability assay.
# Tox21 Assay Protocol Summary:
# The ERR cells were dispensed at 2,000 cells/5 ul/well in 1536-well white plates using a Multidrop dispenser. After the assay plates were incubated at a 37 C/5% CO2 incubator for 6 hours, 23 nL of compounds dissolved in DMSO, positive and negative controls or DMSO only was transferred to the assay plate by a pin tool. The plates were incubated at 37 C for 17.5 hours. 1 ul/well of CellTiter-Fluor reagent was added into the assay plates using a Flying Reagent Dispenser. After 30 min incubation at 37 C/5% CO2, the fluorescence intensity in the plates was measured using a ViewLux plate reader.
# % is scaled to controls: 0 for no effect and ±100 for the full control effect.
row,Compound,"viability change, negative = cytotoxic [%]"
1,O=c1c(O)c(-c2ccc(O)cc2O)oc2cc(O)cc(O)c12,-14
2,Cc1cc(C(C)(C)C)cc(C)c1CC1=NCCN1,-1.08
3,Oc1ccccc1O,-23.4
4,Nc1nc2c(ncn2COCCO)c(=O)[nH]1,9.78
5,CC[N+](CC)(CC)CCOc1ccc(/C=C/c2ccccc2)cc1,-11.4
6,CCCCN(CCCC)CC(O)c1cc(Cl)cc2c1-c1ccc(Cl)cc1/C2=C/c1ccc(Cl)cc1 (stereo not drawn),-4.65
7,CN1CCN2c3ccccc3Cc3ccccc3C2C1 (stereo not drawn),-3.96
8,O=C1CCc2cc(OCCCCc3nnnn3C3CCCCC3)ccc2N1,-14.4
9,O=C(O)Cc1ccccc1Nc1c(Cl)cccc1Cl,12.1
10,CC(CCc1ccccc1)NCC(O)c1ccc(O)c(C(N)=O)c1 (stereo not drawn),-26.4
11,CC(=O)[C@H]1CC[C@H]2[C@@H]3CCC4=CC(=O)CC[C@]4(C)[C@H]3CC[C@]12C,-22.7
12,Cc1cc(C)c(/C=C2\C(=O)Nc3ccccc32)[nH]1,-10.1
13,CC(N=C(NC#N)Nc1ccncc1)C(C)(C)C (stereo not drawn),4.81
